Test results as given in PubChem BioAssay.
Activity calls are given as the source filed them. Unless noted, how the calls were made is not given here.

How the values were obtained:
[1] = test system: Wnt5a (protein binding on small-molecule microarray); experiment: small molecules binding Wnt5a protein – biophysical, small-molecule microarray, 635/667 nm fluorescence, primary screen (AID 1142); settings: 635 nm fluorescence, higher = more signal;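 further: fluorescence read at 667 nm with signal to noise per printed feature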
[2] = ATP-based viability of Huh7 replicon cells – cell-based, CellTiter-Glo luminescence, basal, 48 h, cytotoxicity control for HCV replication inhibitor project, primary screen (AID 1143); settings: Huh7 HCV replicon, CellTiter-Glo luminescence, 48 h, higher = more signal, called active from +8 up or from −8 down unless noted;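 further: Huh7 hepatoma cells carrying a hepatitis C replication reporter with no stimulus; test concentration not given here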
[3] = Pseudomonas biofilm growth suppression – PAO1 strain, BacTiter-Glo luminescence, LB-PBS, primary screen (AID 1144); settings: P. aeruginosa PAO1 biofilm, 12 h, higher = more signal
[4] = basal CRE-LacZ reporter activity in PC12 – cell-based, unstimulated, primary screen (AID 1145); settings: no forskolin, luminescence, 4.5 h; higher = more signal, called active from +8 up or from −8 down unless noted
[5] = forskolin-driven CRE-LacZ activity in PC12 – cell-based, CRE-LacZ reporter, forskolin-stimulated, primary screen (AID 1146); settings: luminescence, 4.5 h; higher = more signal, called active from +8 up or from −8 down unless noted;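 further: PC12 cells with 6xCRE LacZ reporter stimulated by forskolin 10 µM; beta-galactosidase reporter signal reflecting CREB driven transcription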
[6] = biological target: Streptavidin (Streptomyces avidinii) (UniProt P22629); experiment: compounds binding control protein streptavidin – biophysical, small-molecule microarray, 635/667 nm fluorescence, artefact control for SMM compound annotation, primary screen (AID 1147); settings: higher = more signal;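 further: signal reflects streptavidin binding to arrayed compounds as a control protein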
[7] = probe aInhba binding on compound microarray – biochemical, small-molecule microarray, 635/667 nm fluorescence, primary screen (AID 1148); settings: higher = more signal; small-molecule microarray, probe aInhba, fluorescence unless noted;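 further: score merges 667nm spot fluorescence with signal-to-noise for antibody binding to printed compounds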
Torsin-1A (Homo sapiens) [8] = biological target: Torsin-1A (Homo sapiens) (UniProt O14656); experiment: TOR1A wild-type binding on microarray – cell lysate, small-molecule microarray, lysate, 635/667 nm, primary screen (AID 1149); settings: COS7 hTOR1A-WT lysate, 635 nm fluorescence, higher = more signal
Torsin-1A (Homo sapiens) [9] = biological target: Torsin-1A (Homo sapiens) (UniProt O14656); experiment: torsin A mutant lysate binding on microarrays – cell lysate, small-molecule microarray, COS7 lysate, 635/667 nm fluorescence, primary screen (AID 1150); settings: COS7 hTOR1A mutant lysate, 635 nm fluorescence, higher = more signal;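 further: score pools 667 nm emission and signal to noise measuring lysate protein binding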
[10] = test system: Sonic hedgehog protein (Shh); experiment: Sonic hedgehog microarray binding compounds – biochemical, small-molecule microarray, 635/667 nm fluorescence, primary screen (AID 1151); settings: 635 nm fluorescence, higher = more signal;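 further: Shh protein binding to compounds spotted on small-molecule microarray slides; score combines spot fluorescence intensity with signal-to-noise across triplicate slides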
[11] = optical density shifts of acrAB sulA E. coli – strain DRC41, OD650, 48 h, E. coli filamentation inducer project, primary screen (AID 1152); settings: higher = more signal, called active from +8 up or from −8 down unless noted;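 further: E. coli MC1000 strain DRC41 lacking acrAB efflux pump and sulA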
[12] = probe aLefty1 binding on compound microarray – biochemical, small-molecule microarray, 635/667 nm fluorescence, primary screen (AID 1153); settings: higher = more signal; small-molecule microarray, probe aLefty1, fluorescence unless noted;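 further: score merges spot fluorescence with signal-to-noise ratio from the scanned slide images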
[13] = plasmodial surface anion channel blockers, osmotic lysis – cell-based, P. falciparum Indochina, OD700, 1 h, primary screen (AID 1154); settings: P. falciparum Indochina infected RBC osmotic lysis; higher = more signal, called active from +8 up or from −8 down unless noted
[14] = plasmodial surface anion channel blockers, osmotic lysis – cell-based, P. falciparum Indochina, OD700, 2 h, primary screen (AID 1155);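 further: lysis reports solute entry through the parasite surface anion channel PSAC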; settings: P. falciparum Indochina infected erythrocytes; higher = more signal, called active from +8 up or from −8 down unless noted
[15] = changes in parasitized red cell lysis, either direction – P. falciparum Indochina, OD700, 3 h, PSAC antagonist project, primary screen (AID 1156); settings: P. falciparum-infected erythrocytes, osmotic lysis; higher = more signal, called active from +8 up or from −8 down unless noted
[16] = plasmodial surface anion channel blockers, osmotic lysis – cell-based, P. falciparum Indochina, OD700, 18 h, primary screen (AID 1157); settings: P. falciparum Indochina infected erythrocytes, osmotic lysis OD700, 18 h; higher = more signal, called active from +8 up or from −8 down unless noted
[17] = S6 kinase pathway phospho-S6 level changes – cell-based, A549, cytoblot, luminescence, serum-stimulated, primary screen (AID 1158); settings: 5 h, higher = more signal;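 further: serum-stimulated A549 lung adenocarcinoma cells; signal is phosphorylated S6 detected by cytoblot immunostaining with HRP secondary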
[18] = biological target: NADPH oxidase 2 (Homo sapiens) (UniProt P04839); experiment: compounds shifting NOX2 Amplex Red fluorescence – cell-based, HEK293-NOX2, PMA-stimulated, NOX inhibitor project, primary screen (AID 1159); settings: 45 min; higher = more signal, called active from +8 up or from −8 down unless noted; further: test concentration not given here
[19] = biological target: NADPH oxidase 4 (Homo sapiens) (UniProt Q9NPH5); experiment: compounds shifting NOX4 Amplex Red fluorescence – cell-based, HEK293-NOX4, tetracycline-induced, NOX inhibitor project, primary screen (AID 1160); settings: HEK293-NOX4, Amplex Red H2O2 fluorescence, 45 min; higher = more signal, called active from +8 up or from −8 down unless noted
[20] = biological target: NADPH oxidase 5 (Homo sapiens) (UniProt Q96PH1); experiment: compounds shifting NOX5 Amplex Red fluorescence – cell-based, HEK293-NOX5, NOX inhibitor project, primary screen (AID 1161); settings: HEK293-NOX5, ionomycin, 45 min, higher = more signal
NADPH oxidase 5 (Homo sapiens), sequence (Q96PH1 whole entry, looked up): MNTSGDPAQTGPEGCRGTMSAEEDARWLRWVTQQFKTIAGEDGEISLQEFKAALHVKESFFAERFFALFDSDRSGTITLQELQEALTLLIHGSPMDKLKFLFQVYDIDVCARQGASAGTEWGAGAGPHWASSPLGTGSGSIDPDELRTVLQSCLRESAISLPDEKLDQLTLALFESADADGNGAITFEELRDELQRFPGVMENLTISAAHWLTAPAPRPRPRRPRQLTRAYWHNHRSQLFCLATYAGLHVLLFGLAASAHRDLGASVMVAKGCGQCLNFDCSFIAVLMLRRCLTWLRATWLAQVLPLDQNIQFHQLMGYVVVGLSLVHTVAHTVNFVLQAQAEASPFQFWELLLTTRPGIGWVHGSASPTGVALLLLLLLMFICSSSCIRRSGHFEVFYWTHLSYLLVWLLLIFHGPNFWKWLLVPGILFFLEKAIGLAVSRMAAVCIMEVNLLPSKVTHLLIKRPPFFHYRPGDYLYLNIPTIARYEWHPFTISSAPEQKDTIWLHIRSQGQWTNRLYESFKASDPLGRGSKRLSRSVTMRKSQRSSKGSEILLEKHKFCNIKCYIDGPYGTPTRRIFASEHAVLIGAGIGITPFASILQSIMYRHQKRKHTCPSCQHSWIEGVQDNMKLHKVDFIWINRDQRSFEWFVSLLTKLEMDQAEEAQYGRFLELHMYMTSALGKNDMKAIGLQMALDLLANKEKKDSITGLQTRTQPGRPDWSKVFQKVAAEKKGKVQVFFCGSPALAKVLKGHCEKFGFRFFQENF

NADPH oxidase 4 (Homo sapiens), sequence (Q9NPH5 whole entry, looked up): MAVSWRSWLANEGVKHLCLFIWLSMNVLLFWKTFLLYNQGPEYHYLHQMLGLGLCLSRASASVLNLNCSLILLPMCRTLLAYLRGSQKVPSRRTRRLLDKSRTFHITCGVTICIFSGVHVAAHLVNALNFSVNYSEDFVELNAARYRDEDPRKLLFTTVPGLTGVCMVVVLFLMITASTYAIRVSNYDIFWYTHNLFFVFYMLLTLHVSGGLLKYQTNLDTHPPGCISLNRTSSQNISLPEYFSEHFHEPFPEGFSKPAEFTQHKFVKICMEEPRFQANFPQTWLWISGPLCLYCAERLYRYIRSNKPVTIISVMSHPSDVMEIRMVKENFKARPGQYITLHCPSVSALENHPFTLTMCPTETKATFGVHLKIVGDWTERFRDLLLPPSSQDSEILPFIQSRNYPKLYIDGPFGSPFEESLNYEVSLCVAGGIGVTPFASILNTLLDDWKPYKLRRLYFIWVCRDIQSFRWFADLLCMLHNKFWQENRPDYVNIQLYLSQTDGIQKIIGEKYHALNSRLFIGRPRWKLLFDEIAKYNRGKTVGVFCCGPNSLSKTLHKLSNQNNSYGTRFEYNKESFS
NADPH oxidase 2 (Homo sapiens), sequence (P04839 whole entry, looked up): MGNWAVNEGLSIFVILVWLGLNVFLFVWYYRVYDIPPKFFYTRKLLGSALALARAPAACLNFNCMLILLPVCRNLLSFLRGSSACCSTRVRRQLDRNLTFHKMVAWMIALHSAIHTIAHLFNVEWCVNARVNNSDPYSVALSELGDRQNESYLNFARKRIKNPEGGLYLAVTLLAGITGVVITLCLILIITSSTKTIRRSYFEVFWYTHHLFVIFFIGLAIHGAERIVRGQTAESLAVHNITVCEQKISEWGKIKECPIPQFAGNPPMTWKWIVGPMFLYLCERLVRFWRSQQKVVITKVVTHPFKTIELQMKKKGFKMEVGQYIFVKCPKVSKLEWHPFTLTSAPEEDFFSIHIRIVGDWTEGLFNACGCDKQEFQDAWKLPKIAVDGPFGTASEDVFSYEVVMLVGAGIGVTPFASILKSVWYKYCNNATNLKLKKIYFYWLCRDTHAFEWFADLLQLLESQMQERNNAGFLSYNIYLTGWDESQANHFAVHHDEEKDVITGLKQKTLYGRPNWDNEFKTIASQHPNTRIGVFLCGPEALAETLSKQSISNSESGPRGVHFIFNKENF
Streptavidin (Streptomyces avidinii), sequence (P22629 whole entry, looked up): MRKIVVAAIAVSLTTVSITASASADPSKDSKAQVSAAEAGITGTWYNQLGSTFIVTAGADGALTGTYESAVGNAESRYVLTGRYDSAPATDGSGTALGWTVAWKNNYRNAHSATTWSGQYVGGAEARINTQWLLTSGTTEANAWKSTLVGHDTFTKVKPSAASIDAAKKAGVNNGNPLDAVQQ
Torsin-1A (Homo sapiens), sequence (O14656 whole entry, looked up): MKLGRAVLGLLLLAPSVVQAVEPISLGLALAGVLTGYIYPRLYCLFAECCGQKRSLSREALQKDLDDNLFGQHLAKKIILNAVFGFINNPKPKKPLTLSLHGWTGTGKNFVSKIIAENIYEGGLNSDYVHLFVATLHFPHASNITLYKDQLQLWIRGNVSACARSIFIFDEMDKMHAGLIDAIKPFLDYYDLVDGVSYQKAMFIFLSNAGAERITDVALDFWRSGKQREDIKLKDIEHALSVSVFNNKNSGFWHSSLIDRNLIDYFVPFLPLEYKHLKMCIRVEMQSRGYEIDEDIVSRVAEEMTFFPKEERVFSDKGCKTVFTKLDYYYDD

Compound | composite z-score [1] | z-score [2] | z-score [3] | z-score [4] | z-score [5] | composite z-score [6] | composite z-score [7] | composite z-score (Torsin-1A (Homo sapiens) [8]) | composite z-score (Torsin-1A (Homo sapiens) [9]) | composite z-score [10] | z-score [11] | composite z-score [12] | z-score [13] | z-score [14] | z-score [15] | z-score [16] | z-score [17] | z-score [18] | z-score [19] | z-score [20]
COC(=O)[C@H]1[C@H](c2ccccc2)C(=O)[C@]2(O)c3ccccc3O[C@@]12c1ccccc1 | 0.129 | -0.962 (inactive) | -1.45 (inactive) | -0.161 (inactive) | -0.474 (inactive) | 0.287 | -0.101 | 0.202 | 0.163 | 0.615 | -0.474 (inactive) | -0.0523 | -0.446 (inactive) | -0.657 (inactive) | 0.126 (inactive) | -0.564 (inactive) | 1.55 | -0.181 (inactive) | -1.55 (inactive) | -0.324
CCCc1cc2c(n1Cc1cccc(Cl)c1)C(C)C1CN(C(=O)c3ccccc3)C(C)(C(=O)OC)C21 (stereo not given) | 0.318 | -2.78 (inactive) | 0.00978 (inactive) | 0.0041 (inactive) | -1.1 (inactive) | 0.78 | 0.138 | -0.0514 | 1.27 | -0.083 | -1.69 (inactive) | 0.235 | 2.02 (inactive) | 0.676 (inactive) | 1.22 (inactive) | 0.153 (inactive) | -0.46 | -1.21 (inactive) | -2.3 (inactive) | -2.42
C=C(CC1(C(C)NP(=O)(c2ccccc2)c2ccccc2)CC1)c1ccccc1 (stereo not given) | 0.41 | -2.48 (inactive) | -0.917 (inactive) | 0.0109 (inactive) | 1.49 (inactive) | 0.416 | 0.122 | -1.03 | 0.0087 | 0.0881 | -1.67 (inactive) | 0.603 | 2.42 (inactive) | 0.809 (inactive) | 0.512 (inactive) | 1.03 (inactive) | 0.984 | -0.412 (inactive) | -3.69 (inactive) | -3.82
O=P(c1ccccc1)(c1ccccc1)N1CC2(CC2)CC(O)(c2ccccc2)C1 (stereo not given) | 0.323 | -1.55 (inactive) | 0.525 (inactive) | 0.204 (inactive) | -0.927 (inactive) | 0.386 | 0.309 | -0.316 | -0.276 | -1.05 | -1.16 (inactive) | 0.276 | 0.492 (inactive) | 0.585 (inactive) | 0.483 (inactive) | 0.741 (inactive) | 0.0869 | -0.356 (inactive) | -0.976 (inactive) | -2.94
COc1cc2c(cc1O)C=[N+](C)CC2 | 0.182 | -1.29 (inactive) | -0.527 (inactive) | -0.438 (inactive) | -0.811 (inactive) | -0.306 | -0.152 | -1.31 | -1.25 | 1.65 | 1.13 (inactive) | -0.147 | 2.39 (inactive) | -0.687 (inactive) | 0.0284 (inactive) | -0.752 (inactive) | 2.42 | -3.74 (inactive) | -2.03 (inactive) | -2.13
COC(=O)[C@H]1C(=O)c2ccccc2O[C@@](C(=O)OC)(c2ccccc2)[C@@H]1c1ccccc1 | 0.107 | -1.35 (inactive) | 0.352 (inactive) | -0.523 (inactive) | 1.24 (inactive) | -0.37 | 0.177 | 0.0049 | 0.0856 | 0.0053 | 0.0473 (inactive) | -0.199 | 0.251 (inactive) | -0.528 (inactive) | -0.591 (inactive) | -0.56 (inactive) | -0.651 | 1.19 (inactive) | 0.752 (inactive) | 0.627
CCOC(=O)[C@H]1CC=C2C(=O)Oc3ccc(Br)cc3[C@@H]21 | -0.707 | -0.87 (inactive) | -0.301 (inactive) | 0.0331 (inactive) | 34.1 (active) | 0.307 | -0.128 | 0.0083 | 0.127 | -0.968 | -0.704 (inactive) | 0.035 | 1.79 (inactive) | 1.03 (inactive) | -0.0107 (inactive) | 0.756 (inactive) | -0.747 | -0.0356 (inactive) | -1.75 (inactive) | -0.445
CCCC=C(CCC)[C@@H](NP(=O)(c1ccccc1)c1ccccc1)c1ccccc1 | -0.0444 | -0.411 (inactive) | 0.168 (inactive) | 0.201 (inactive) | 0.89 (inactive) | 0.821 | -0.168 | 0.364 | 0.368 | -0.0623 | -1.19 (inactive) | 0.547 | 4.03 (inactive) | 0.584 (inactive) | 0.689 (inactive) | 0.249 (inactive) | 1.02 | -1.7 (inactive) | -0.617 (inactive) | 0.842
